Measurements from paper PMC4336329 (PLoS ONE, 2015).
Out of some 310,000 compounds screened, about 14,000 (4.5%) showed an effect of 50% or more. The effect is printed as a negative number. This is one part of a sample in which strong results are shown more often than they occur.

biological target: human ether-à-go-go-related gene (hERG) potassium channel (human, UniProt Q12809); experiment: primary screen, population patch clamp on CHO cells stably expressing hERG; higher = less effect of the substance
Sequence (Q12809 whole entry, looked up): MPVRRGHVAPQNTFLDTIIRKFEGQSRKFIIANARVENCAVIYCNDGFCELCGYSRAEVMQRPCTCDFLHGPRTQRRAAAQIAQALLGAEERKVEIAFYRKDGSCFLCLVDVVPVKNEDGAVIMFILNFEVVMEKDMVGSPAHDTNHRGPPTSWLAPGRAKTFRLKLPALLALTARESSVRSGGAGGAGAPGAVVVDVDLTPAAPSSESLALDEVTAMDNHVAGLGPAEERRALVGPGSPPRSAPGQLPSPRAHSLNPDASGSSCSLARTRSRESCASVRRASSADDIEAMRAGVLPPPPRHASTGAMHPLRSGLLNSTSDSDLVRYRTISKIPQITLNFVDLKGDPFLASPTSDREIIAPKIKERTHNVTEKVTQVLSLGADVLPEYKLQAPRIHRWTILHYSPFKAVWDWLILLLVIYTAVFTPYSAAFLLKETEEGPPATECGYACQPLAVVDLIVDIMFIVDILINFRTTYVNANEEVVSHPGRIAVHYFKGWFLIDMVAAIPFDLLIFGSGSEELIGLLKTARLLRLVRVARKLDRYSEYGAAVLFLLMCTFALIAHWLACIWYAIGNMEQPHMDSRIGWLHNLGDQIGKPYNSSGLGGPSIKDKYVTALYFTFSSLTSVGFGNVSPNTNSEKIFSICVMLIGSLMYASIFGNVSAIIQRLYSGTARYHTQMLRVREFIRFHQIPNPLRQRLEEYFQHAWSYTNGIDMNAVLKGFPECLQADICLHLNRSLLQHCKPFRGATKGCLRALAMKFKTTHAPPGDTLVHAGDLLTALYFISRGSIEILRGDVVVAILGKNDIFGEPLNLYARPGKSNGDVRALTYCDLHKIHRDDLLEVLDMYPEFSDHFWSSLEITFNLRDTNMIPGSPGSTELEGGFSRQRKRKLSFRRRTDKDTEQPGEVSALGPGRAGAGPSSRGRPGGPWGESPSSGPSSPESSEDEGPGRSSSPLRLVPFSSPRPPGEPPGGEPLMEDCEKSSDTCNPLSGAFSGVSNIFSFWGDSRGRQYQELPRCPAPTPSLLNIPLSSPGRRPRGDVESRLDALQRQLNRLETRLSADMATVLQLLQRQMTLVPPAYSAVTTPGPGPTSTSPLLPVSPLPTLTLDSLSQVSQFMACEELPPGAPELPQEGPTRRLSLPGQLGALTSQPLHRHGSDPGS
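Note: peak tail current of the secondary pulse compared with the same well before compound.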

| SMILES | hERG current change (%, negative = inhibition) at 10uM [%] |
| --- | --- |
| O=C(NNC(=O)c1cnccc1C(F)(F)F)c1ccc(Cl)cc1 | 11.1 |
| CC1(C)NC(=O)N(CC(O)CN(c2ccccc2)S(=O)(=O)c2ccc([N+](=O)[O-])cc2)C1=O (stereo not drawn) | -13.7 |
| COc1ccc(-n2c(SCC(N)=O)nc3sc4c(c3c2=O)CCC4)cc1 | -16.9 |
| CCN1CCN(C2=NC(=O)/C(=C/c3ccc(C)o3)S2)CC1 | -20.9 |
| COc1cccc(NC(=O)NCCCN2CCN(c3ccc(F)cc3)CC2)c1 | -73.2 |
| COc1ccc(-c2nnc(SCC(=O)NCc3cccs3)n2C)cc1 | -1.49 |
| Cc1ccc(N(CC(O)CN2CCCCC2)S(=O)(=O)c2ccccc2[N+](=O)[O-])cc1 (stereo not drawn) | -70.9 |
| COc1ccc(NS(=O)(=O)c2cccc(C(=O)NNC(=O)c3ccccc3OC)c2)cc1 | -16.4 |
| Cc1ccc2cc(CN(CC3CCCO3)C(=S)NCc3ccco3)c(=O)[nH]c2c1C (stereo not drawn) | -40.8 |
| CCN(CC(=O)Nc1ccc2c(c1)OCCO2)S(=O)(=O)c1cccs1 | -4.54 |
| CCOc1ccc(C(C)=O)cc1N1C(=O)C2C3C=CC(C3)C2C1=O (stereo not drawn) | 8.85 |
| Cc1c(Cl)cccc1N=C1SCCN1C(=O)CN1C(=O)NC2(CCCC2)C1=O | -16.5 |
| Cc1cc(Nc2cccc([N+](=O)[O-])c2)c2ccccc2n1 | -76.9 |
| CCc1ccc(C(=O)COC(=O)CNC(=O)COc2ccccc2)cc1 | -57.4 |
| COC(=O)c1ccc(CNC(=O)c2ccc3c(c2)S(=O)(=O)N=C2CCCCCN23)cc1 | -10.5 |
| CN(CC(=O)Nc1ccc(Cl)cc1F)C1CCS(=O)(=O)C1 (stereo not drawn) | -20.6 |
| COC(=O)c1cc2cc(OC)ccc2n1C | 0.821 |
| CC(=O)N1C(Nc2ccc(Cl)cc2)CCN1c1ccccc1 (stereo not drawn) | 9.96 |
| Cc1nc2ccccc2c2oc(C(=O)N3CCC(C)CC3)cc12 | -30.5 |
| CCOC(=O)C1(CCc2ccccc2)CCN(C(=O)C2CCOCC2)CC1 | -53.1 |
| Cn1c(O)c(N=NC(=O)CNC(=O)c2cccnc2)c2ccccc21 | 15.1 |
| CCC(CC)C1C(C#N)=C(N)Oc2cc(C)oc(=O)c21 (stereo not drawn) | -12.7 |

| SMILES | hERG current change (%, negative = inhibition) at 10uM [%] |
| --- | --- |
| COc1ccc(C2=NN(C(=O)CSc3nnnn3C)C(c3ccco3)C2)cc1 (stereo not drawn) | 3.05 |
| COCCNc1oc(-c2ccco2)nc1S(=O)(=O)c1ccccc1 | 2.69 |
| COc1ccc(CCNC(=O)C2CCN(C(=O)c3ccc(F)cc3)CC2)cc1 | 10.2 |
| COc1cccc(CC2(CO)CCCN(Cc3[nH]c4ccc(C)cc4c3C)C2)c1 (stereo not drawn) | -74.7 |
| Cc1cc(C)cc(NC(=O)c2cnn(-c3ccccc3)c2C2CCNCC2)c1.Cl | -19.7 |
| CCN(CC(=O)NCc1cccs1)C(=O)COc1ccc(C(N)=O)cc1 | 6.69 |
| COc1ccc(NC(=S)N(CCCN2CCOCC2)C(C)c2cc3cccc(OC)c3o2)cc1 (stereo not drawn) | -35.5 |
| CNC1=CC(=O)CC(c2ccccc2)C1 (stereo not drawn) | -1.58 |
| O=C(c1ccc(Br)cc1)N1CCCc2ccccc21 | -6.19 |
| OCCC1CN(Cc2ccncc2)CCN1C1CCCC1 (stereo not drawn) | -8.58 |
| c1ccc2c(c1)OCC(CNc1ncnc3sccc13)O2 (stereo not drawn) | -20.9 |
| COc1ccc(S(=O)(=O)Cc2ccc(C(=O)N3CCN(c4ncccn4)CC3)o2)cc1 | -16.8 |
| CC(C)CCn1nnnc1C(c1ccc(F)cc1)N1CCC(C(N)=O)CC1 (stereo not drawn) | -21.4 |
| COc1ccc(-n2cc(CN3CCCC3)c(-c3cccc(F)c3)n2)cc1 | -57 |
| O=C1NCCc2c1[nH]c1ccccc21 | -77 |
| CCCCN(CC)C(=O)c1cc2cc3ccc(Cl)cc3nc2o1 | -9.93 |
| CN(C)CCCn1c2c(c(SCC(=O)Nc3nccs3)nc1=O)CCC2 | -9.32 |
| CCOC(=O)C1=C(C)N(CCCC(=O)O)C(=O)NC1c1ccccc1OS(=O)(=O)c1ccc(C)cc1 (stereo not drawn) | -15.2 |
| Cc1ccccc1OCC(=O)NC(=S)Nc1ccc(N2CCOCC2)c(Cl)c1 | 15.3 |
| CC(C)c1nc2oc3c(NCc4cccnc4)ncnc3c2c2c1CCC2 | -50.2 |
| Cl.O=C(NCCN1CCOCC1)c1cn(-c2ccccc2)nc1-c1cccs1 | -25.6 |
| CC1C(=O)N2CCCc3cc(S(=O)(=O)N4CCN(c5ccccc5F)CC4)cc1c32 (stereo not drawn) | -8.8 |

| SMILES | hERG current change (%, negative = inhibition) at 10uM [%] |
| --- | --- |
| CCOc1ccc(Br)cc1C(=O)N/N=C/c1cccnc1 | 1.64 |
| CCOc1ccc(S(=O)(=O)N(CC(=O)NCc2cccnc2)c2ccc(F)cc2)cc1 | -72.5 |
| COc1ccc(/C=N/Nc2ncc(C(F)(F)F)cc2Cl)c(OC)c1OC | -1.15 |
| CCC(C)NC(=S)Nc1ccc(C(=O)OC)cc1 (stereo not drawn) | 15 |
| O=C(COC(=O)c1ccccc1N1C(=O)C2C3CCC(C3)C2C1=O)c1ccccc1 (stereo not drawn) | 1.28 |
| N#Cc1ccc(CSc2nnc3ccccn23)cc1 | -0.562 |
| O=C(CN1CCN(c2ccccc2)CC1)N/N=C/c1cccc(F)c1 | 4.27 |
| CCOC(=O)C(C(=O)Nc1ccc(C)cc1)C1CCCCC1 (stereo not drawn) | 0.407 |
| COc1ccc(Cl)cc1NC(=O)CN(C(=O)c1ccco1)C1CCCCC1 | -2.36 |
| CC(C)c1ccc(OCCCN2CCCC2)cc1 | -67.1 |
| COc1cc(Nc2cc(C)nc3ncnn23)cc(OC)c1 | -8.29 |
| CCCc1cc(=O)oc2cc(C)cc(OCC(=O)NCc3cccnc3)c12 | -44.4 |
| Cc1sc2ncnc(Nc3ccccc3)c2c1C | 2.79 |
| Cc1cccn2c(=O)c3cc(C(=O)NCCc4ccccc4)c(=N)n(CC4CCCO4)c3nc12 (stereo not drawn) | -82.3 |
| CCOc1ccc(S(=O)(=O)Nc2cc(OC)c(OC)cc2C(=O)O)cc1 | 3.94 |
| COc1ccc(C(=O)/C(=C/N(C)C)S(=O)(=O)c2ccccc2)cc1 | 10.8 |
| CC1CCCN(CCSc2ccc(Cl)cc2)C1.O=C(O)C(=O)O (stereo not drawn) | -41.3 |
| Cc1ccc(-c2cc(C(F)(F)F)n3nc(C(=O)NCCCn4ccnc4)cc3n2)cc1C | -20.6 |
| COC(=O)c1ccccc1NC(=S)N(Cc1ccc2c(c1)OCO2)Cc1cc2cc(C)ccc2[nH]c1=O | 0.949 |
| O=C(Nc1nnc(SCc2ccc(F)cc2)s1)C1Cc2ccccc2CN1C(=O)c1ccco1 (stereo not drawn) | -6.55 |
| O=[N+]([O-])c1ccc(NCCCNS(=O)(=O)c2ccccc2)c(Cl)c1 | -14.3 |
| CCCOC(=O)c1ccccc1C(=O)OCCC | -3.24 |

| SMILES | hERG current change (%, negative = inhibition) at 10uM [%] |
| --- | --- |
| COC(=O)C1=C(C)N(c2cccc(Cl)c2)C(=O)C1 | 9.01 |
| Cc1ccc(NC(=O)C(C)Sc2nc(-c3ccccc3)cc(=O)[nH]2)cc1 (stereo not drawn) | 20.8 |
| COc1ccc(C2/C=C\CN(CC(C)C)CC(=O)N2Cc2ccc(F)cc2)cc1 (stereo not drawn) | -6.03 |
| Cc1ccc(N(C(=O)c2ccc(S(=O)(=O)N3CCCC3)cc2)C2C=CS(=O)(=O)C2)cc1 (stereo not drawn) | -32.9 |
| COc1ccc(C(=O)NCCc2c[nH]c3ccccc23)cc1S(=O)(=O)N1CCCCC1C (stereo not drawn) | -12 |
| Cc1cc(C)nc(-n2nc(C)cc2NC(=O)CN2CCCC(C)C2)n1 (stereo not drawn) | -56 |
| Cc1cc(Cl)ccc1OCC(O)CN1C(C)CCCC1C.Cl (stereo not drawn) | -73.2 |
| Cc1[nH]n(-c2ccccc2)c(=O)c1N=Nc1ccccc1C(=O)O | 1.85 |
| Cc1cc(=O)oc(C)c1C(=O)N[C@@H]1CCCCNC1=O | 7.72 |
| CCCCN(C)CCn1c(=S)[nH]c2cc(OCC)c(OCC)cc2c1=O | -55.8 |
| CCCCc1c(O)nc(SCC(=O)NCCc2ccc(OC)c(OC)c2)[nH]c1=O | -0.0252 |
| O=C(COC(=O)c1cc[n+]([O-])cc1)Nc1ccc(Cl)cc1C(F)(F)F | 24.9 |
| COc1ccc(C[C@@H]2CN3C(=NC[C@@H]3Cc3ccc(O)cc3)N2C[C@H](C)NC(=O)CCC2CCCCC2)cc1 | -80.6 |
| CCN(CC)CCCNC(=O)c1cc(-c2ccc3c(c2)OCO3)on1 | -18.8 |
| Cc1ccccc1OCC(=O)N1CCCCCCC1 | 1.22 |
| Cc1occc1C(=O)N1CCN(c2ccc([N+](=O)[O-])cc2)CC1 | -77.7 |
| CC(=O)Nc1ccc(C(=O)NNC(=O)c2ccccc2-n2cccc2)cc1 | 6.54 |
| O=C(CSc1nc2ccc([N+](=O)[O-])cc2s1)NC1CCS(=O)(=O)C1 (stereo not drawn) | -5.62 |
| Cc1ccccc1NC(=O)N1CCN(C/C=C/c2ccccc2)CC1 | -22.7 |
| COC(=O)c1ccc(CN2CCCC(C(=O)Nc3cccc(-n4cnnn4)c3)C2)cc1 (stereo not drawn) | -47.7 |
| O=C1CN(C(=O)CSc2nc3ccccc3c(=O)n2CC2CCCO2)c2ccccc2N1 (stereo not drawn) | -31.3 |
